Bioassay records (PubChem)
Tg IFNy HTS: T. gondii growth inhibition under IFN-gamma; Toxoplasma gondii growth in IFN-gamma-treated host cells; active compounds read low; activity change, negative = inhibition, % (no concentration beside the values); 69,000 compounds, 3.8% hits; AID 1259416; in the data active means activity change below about -70%, passing the limit was not always enough;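 further: host cells are HeLa cells infected with Toxoplasma gondii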
* hit, by the source's call; i = inactive; ! = not active in a repeat. Many of the other results were omitted from the sample, so hits are more common in it than they were.

SMILES	Tg IFNy HTS
CC(C)NC(=O)[C@H]1CCS(=O)(=O)[C@H]2CN(C(=O)Nc3ccccc3)C[C@@H]12	-19
c1ccc(-c2nnc(-c3ccccn3)nc2-c2ccccc2)cc1	-103*
C#C[C@]1(O)CCC2C3CCC4=C(CCC(=O)C4)C3CC[C@@]21C (some centres undefined)	-80*
COc1ccc(S(=O)(=O)N2CCC(c3n[nH]c(=O)cc3-c3cc(C)no3)CC2)cc1	-21
CSc1ccc(C2c3[nH]c4ccccc4c3CCN2C(=O)c2cccc(N(C)C)c2)cc1 (centres undefined)	40
CC(C)OC(=O)OCOP(=O)(CO[C@H](C)Cn1cnc2c(N)ncnc21)OCOC(=O)OC(C)C	-78*
CCOc1ccccc1-c1nc(CN(c2ccc(OC)cc2)S(=O)(=O)c2ccc(C)cc2)c(C)o1	-19
C=C1/C(=C\C=C2/CCC[C@]3(C)[C@@H]([C@H](C)/C=C/C=C/C(O)(CC)CC)CC[C@@H]23)C[C@@H](O)C[C@@H]1O	11
O=C1CCc2cc(S(=O)(=O)Nc3ccc(Br)cc3)cc3c2N1CC3	243
O=C(Cc1ccccc1)Nc1nccs1	-4
Cc1noc(C)c1C1CCCN1C(=O)c1cccc2c1OCC2 (centres undefined)	23
O=C(c1cc2cccnc2n(Cc2ccccc2)c1=O)N1CCCCC1	35
CCCCOc1ccc(C(=O)NCCc2sc(-c3cccc(F)c3)nc2C)cc1	-94*
CC12CCC3c4ccc(O)cc4C=CC3C1CCC2=O (centres undefined)	-88*
CN1C(=O)c2cc(NC(=O)c3ccc4c(c3)OCO4)ccc2OC[C@H]2O[C@H](CC(=O)O)CC[C@@H]21	-11
CC1CCN(c2ccc(C(C)NC(=O)C(C)(C)n3cnnn3)cc2)CC1 (centres undefined)	-9
CCc1c(C)cc(C(=O)N2CCc3[nH]nc(-c4ccccc4)c3C2)c(=O)n1C	-1
CC(=O)OC1C(=O)C2(C)C(O)CC3OCC3(OC(C)=O)C2C(OC(=O)c2ccccc2)C2(O)CC(OC(=O)C(O)C(NC(=O)c3ccccc3)c3ccccc3)C(C)=C1C2(C)C (centres undefined)	-88*
Cc1nc(C(C)C)ncc1C(=O)N1CCNCC1C(=O)NC1CC1 (centres undefined)	0
C=CCn1c(CN2CCN(c3ncnc4nc[nH]c34)CC2)nc2ccccc21	-19
CCOc1ncccc1-c1cc(CC)nc(N(C)C)n1	6
CSc1nnnn1-c1ccc(S(=O)(=O)N(C)C)cc1	-7
CCN(CC)Cc1cccc(C(=O)Nc2ccccc2CO)c1	4
C=CCNc1ccccc1C(=O)NCc1nc(C)c2c(n1)CCCC2	27
CCOc1ccccc1-c1noc(-c2nnn(Cc3nc(-c4ccc(C)cc4)oc3C)c2C)n1	-17
SMILES	Tg IFNy HTS
CCOC(=O)c1cccnc1-c1ccc(-c2ccn[nH]2)cc1	7
Cc1n[nH]c(C)c1CCCNC(=O)c1cc(=O)[nH]c2ccccc12	-2
CC(=O)c1cc([N+](=O)[O-])c(Sc2ccc(F)cc2F)s1	-72*
Cc1cc(OCC(=O)Nc2ccc(C(=O)OCC(C)C)cc2)cc(C)c1Cl	-55
Cc1nonc1CN(C)C(=O)c1cc(C(C)C)on1	-10
CN(Cc1ncc[nH]1)Cc1ccc(-c2nc3ccccc3n2C)o1	128
CC(C)(C)c1ccc(-c2nc3ccccc3[nH]2)cc1	-87*
COc1cccc(C(=O)N2CCc3nc(N4CCCC4)nc(NC(C)C)c3C2)c1	-110*
CC(C)(O)C#Cc1ccc(C(=O)NCc2csc(-c3ccccc3)n2)o1	-32
O=C1C2CCCCC2C(=O)N1c1ccc(OS(=O)(=O)c2ccccc2)cc1 (centres undefined)	-26
Cc1ccc(/C=C2\C(=O)C3(C)CCC2C3(C)C)cc1 (centres undefined)	9
CCCCOc1cc(CC2CNC(=O)N2)ccc1OC (centres undefined)	-72*!
O=c1cc(CN2CCN(c3cccc(Cl)c3)CC2)c2cc(O)c(-c3ccccc3)cc2o1	33
Nc1ncnc2c1ncn2C1OC(COP(=O)(O)O)C(O)C1O (centres undefined) (tested in a mixture with another compound)	18
O=C(O)C1CC(N2CCCC2)CCN1C(=O)c1cccs1 (centres undefined)	-2
CC(COc1ccccc1)N(CCCl)Cc1ccccc1 (centres undefined)	5
CCOCC1CN(Cc2c(C)noc2C)Cc2cncn2C1 (centres undefined)	-1
O=C(c1ccncc1)N1CCC2(CCCN(C(=O)c3cnccn3)C2)C1 (centres undefined)	i
CCc1ccccc1NC(=O)c1c(O)c2ccccc2n(CC)c1=O	131
CCc1cccc(NC(=O)Cn2c(=O)ccc3cc(S(=O)(=O)N4CCCC4)ccc32)c1	322
NC1(C(=O)O)CCN(Cc2cnc(-c3cccc4ccccc34)nc2)C1 (centres undefined)	3
Cc1cc(NC(=O)N2CCC3(CC2)Nc2ccccc2-n2cccc23)ccc1Br	-116*
Cc1sc(-c2nc(C(C)C)cs2)cc1S(=O)(=O)N1CCC(C)CC1	-89*
Cc1nc(C2CCN(S(=O)(=O)N(C)C)C2)ncc1C(=O)Nc1ccc(Cl)cc1 (centres undefined)	12
CN(C)c1ccc(NC(=O)c2c(O)c3ccccc3[nH]c2=O)cc1	i
SMILES	Tg IFNy HTS
COc1ccc(S(=O)(=O)N(C)C[C@H]2OCCCC[C@@H](C)Oc3ccc(NC(=O)Cc4ccccc4)cc3C(=O)N([C@@H](C)CO)C[C@@H]2C)cc1	-69
c1cc(-c2cnn3cc(-c4ccc(N5CCNCC5)cc4)cnc23)c2cccnc2c1	-84*
COCC1CN(CC2CCOCC2)Cc2ncn(C)c21 (centres undefined)	-21
O=C(NC[C@H]1OC[C@H]2CCN(C(=O)c3ccco3)C[C@H]21)C1CC1	0
COc1cccc(COC2CN(CC(C)C)C(=O)CN(C(=O)C3CC=CCC3)C2)c1 (centres undefined)	8
CN(Cc1cccc2ncccc12)Cc1nnc(CC2CCNCC2)n1C	-7
C[C@H]1CN([C@@H](C)CO)S(=O)(=O)c2ccc(C#CCC3CCCC3)cc2O[C@H]1CN(C)C(=O)c1cnccn1	-91*
Cc1cc(C2CCC2)nc(N2CCc3nnc(C)n3CC2)n1	-32
CCOc1ccccc1-c1ccccc1NC(=O)c1cc(-c2ccc(F)cc2)no1	-9
Cc1ccc2c(c1)C(NC(=O)CN(C)C1CCS(=O)(=O)C1)CC1(CCOCC1)O2 (centres undefined)	-8
C=Cc1ccc(Cn2nc(-c3ccco3)c(-c3cc(C)no3)cc2=O)cc1	-3
CCN1C(=O)C2(CCN(S(C)(=O)=O)CC2)CC12CCN(C(=O)Nc1ccccc1)CC2	166
CCOC(=O)c1ccc(Oc2ccc(C)nn2)cc1	-15
O=C(N1CCCCC1)C12CC3CC(CC(C3)C1)C2	18
Cc1ccc(-c2nc(Cn3nnc(C(=O)NCCc4ccccc4)c3C)c(C)o2)cc1	-49
COc1ccc(C(=O)CC(=O)O)c2c1C=CC(C)(C)O2	10
COCC#Cc1ccc2c(c1)O[C@H](CN(C)C(=O)C1CCOCC1)[C@H](C)CN([C@H](C)CO)S2(=O)=O	65
Cc1cn(-c2cc(NC(=O)c3ccc(C)c(Nc4nccc(-c5cccnc5)n4)c3)cc(C(F)(F)F)c2)cn1	-77*!
CCc1csc(CNC2CCC3(CCNCC3)CC2)n1	-76*
Cc1ccc2[nH]cc(CCN3CC(C(=O)NC4CCCCCC4)CC3=O)c2c1 (centres undefined)	88
CCOc1ccc(-c2nc(Cn3nnc(C(=O)Nc4ccccc4)c3C)c(C)o2)cc1	-55
